# Results reported in article PMC4336329 (PLoS ONE, 2015).
# Among all 310,000 compounds or so, about 14,000 (4.5%) showed an effect of 50% or more. The effect is printed as a negative number. The list comes from a sample in which strong results are over-represented; it also holds similar structures and randomly drawn compounds.
# Biological target: human ether-à-go-go-related gene (hERG) potassium channel (human, UniProt Q12809)
# Experiment: primary screen, population patch clamp on CHO cells stably expressing hERG; higher = less effect of the substance
# 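Also: peak tail current of the secondary pulse compared with the same well before compound.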
# Chain of human ether-à-go-go-related gene (hERG) potassium channel (Q12809 whole entry, looked up): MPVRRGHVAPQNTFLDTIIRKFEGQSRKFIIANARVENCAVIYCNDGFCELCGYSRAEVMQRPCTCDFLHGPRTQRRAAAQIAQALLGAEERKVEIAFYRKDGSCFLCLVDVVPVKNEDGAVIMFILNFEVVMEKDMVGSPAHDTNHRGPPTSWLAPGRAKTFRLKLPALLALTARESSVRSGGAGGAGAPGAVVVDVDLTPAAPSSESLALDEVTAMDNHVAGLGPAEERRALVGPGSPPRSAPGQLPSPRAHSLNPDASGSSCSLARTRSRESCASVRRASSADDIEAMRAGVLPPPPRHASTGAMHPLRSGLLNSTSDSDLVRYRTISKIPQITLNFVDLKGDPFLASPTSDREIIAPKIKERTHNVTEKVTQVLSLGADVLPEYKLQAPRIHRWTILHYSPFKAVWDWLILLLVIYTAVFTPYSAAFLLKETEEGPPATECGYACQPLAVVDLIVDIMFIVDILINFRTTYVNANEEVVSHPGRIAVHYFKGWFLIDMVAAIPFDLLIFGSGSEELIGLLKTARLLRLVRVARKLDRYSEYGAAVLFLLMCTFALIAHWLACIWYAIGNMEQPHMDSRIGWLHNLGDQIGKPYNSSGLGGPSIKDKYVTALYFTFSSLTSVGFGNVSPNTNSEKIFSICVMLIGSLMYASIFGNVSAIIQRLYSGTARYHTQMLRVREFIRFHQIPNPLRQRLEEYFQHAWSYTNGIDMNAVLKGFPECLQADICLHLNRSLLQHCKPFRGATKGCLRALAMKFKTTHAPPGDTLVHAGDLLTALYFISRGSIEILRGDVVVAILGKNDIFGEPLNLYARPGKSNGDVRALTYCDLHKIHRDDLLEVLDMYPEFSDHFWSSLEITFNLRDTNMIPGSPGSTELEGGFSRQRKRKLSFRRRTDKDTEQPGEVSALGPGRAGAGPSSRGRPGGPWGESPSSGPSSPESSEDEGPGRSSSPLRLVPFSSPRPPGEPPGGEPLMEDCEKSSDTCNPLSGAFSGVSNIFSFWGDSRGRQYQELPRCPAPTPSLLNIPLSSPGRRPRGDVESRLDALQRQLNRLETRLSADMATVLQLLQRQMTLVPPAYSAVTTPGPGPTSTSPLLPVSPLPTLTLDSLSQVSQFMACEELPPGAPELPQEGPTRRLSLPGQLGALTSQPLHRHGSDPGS
row,Compound,"hERG current change (%, negative = inhibition) at 10uM"
1,O=C(Nc1ccc2ccccc2c1)c1ccccc1O,24.6%
2,Nc1c(C(=O)NCc2ccco2)c2nc3ccccc3nc2n1CCN1CCOCC1,-4.63%
3,C=CCn1c(SCC(=O)N2CCc3ccccc3C2)nc2sc(C)cc2c1=O,-7.46%
4,CCCCc1nnc(NC(=O)CSc2nc(O)c(-c3ccccc3)c(=O)[nH]2)s1,1.48%
5,CC(=O)Nc1ccc(S(=O)(=O)N2CCC3(CC2)CC(=O)c2ccccc2O3)cc1,-36.6%
6,S=C(NC1CCCCC1)N(CCc1nc2ccccc2[nH]1)C1CCCC1,4.83%
7,Cc1[nH]c(=O)[nH]c(=O)c1S(=O)(=O)Nc1ccc(F)cc1Cl,17.1%
8,CCCCCC(=O)Nc1cc(N(C)C)nc2ccccc12,-74.9%
9,CCc1ccc(CCC(=O)Nc2ccc(C)c(C)c2)o1,-20.8%
10,C=CCNC(=O)C1CCN(S(=O)(=O)c2ccc(Br)cc2)CC1,-58.7%
11,CSc1ncc(Cl)c(C(=O)Nc2ccc(C)c(C)c2)n1,13.4%
12,Cc1nn(Cc2ccc(Cl)c(Cl)c2)c(C)c1NC(=O)c1cc(-c2ccc3c(c2)OCO3)on1,6.42%
13,COc1ccc(NC(=O)N2CCC(n3cnc4ccccc43)CC2)cc1,-28.5%
14,COc1cccc2[nH]c3c(N4CCc5ccccc5C4)ncnc3c12,4.69%
15,CC(c1nccs1)N(C)C(=O)c1ccc(OC2CCN(CCc3ccccc3)CC2)cc1 (stereo not drawn),-51.4%
16,CCCCC[C@H]1CN(C2CCCCC2)C(=O)[C@@H]1CC(=O)NCc1ccccc1,-67.7%
17,CN(C)CCCN(C(=O)COc1ccccc1)c1nc2cc3c(cc2s1)OCO3.Cl,-65.4%
18,CCN(CC)C1=CC(=[N+]2CCCC2)CC(C)(C)C1.[I-],-4.08%
19,O=C1CC(c2ccccc2)CC2=C1C=Nc1ccccc1N2 (stereo not drawn),-61%
20,Cn1c(SCc2ccc([N+](=O)[O-])cc2)nnc1-c1ccncc1,-52%
21,CN(C)C(N)=NCCC[C@H](N)C(=O)O.Cl,9.67%
22,CCCCOc1ccccc1C(=O)NCCCCCC(=O)O,10.3%
23,N#CC1(NC(=O)COC(=O)CCCN=C2NS(=O)(=O)c3ccccc32)CCCCC1,15%

row,Compound,"hERG current change (%, negative = inhibition) at 10uM"
1,CC(=O)NC(CC(=O)O)c1ccc(F)cc1 (stereo not drawn),0.22%
2,COc1cc(C(=S)N2CCOCC2)cc(OC)c1OC(=O)c1ccc([N+](=O)[O-])cc1[N+](=O)[O-],-4.69%
3,COc1ccccc1N1CCN(CC(=O)Nc2cccc(F)c2)CC1,-28.1%
4,CCN(CC)CCNC(=O)c1cc(-c2ccc(Br)s2)nc2ccccc12,-9.2%
5,COc1cccc(NC(=O)N(CCCN2CCOCC2)C(C)c2cc3cccc(OC)c3o2)c1 (stereo not drawn),-29.4%
6,NC(=O)c1ccc(NC(=O)CN2CCN(C(=O)c3ccco3)CC2)cc1,-3.09%
7,O=C(NCCc1ccc(C(F)(F)F)cc1)C1CCC(=O)N(CCc2cccc(F)c2)C1 (stereo not drawn),-51.4%
8,Cc1ccc(-c2c(C(=O)N/N=C/C3CC=CCC3)nnn2-c2nonc2N)cc1 (stereo not drawn),20.5%
9,CN(C)S(=O)(=O)N1CCC(Oc2ccc(C(=O)NCCc3cscn3)cc2)CC1,0.0832%
10,O=C(Cn1nnc(N2CCCC2)n1)N/N=C/c1ccc(Cl)cc1,13.1%
11,CC(=O)Nc1ccc(S(=O)(=O)N2CCC(C(=O)NCc3ccco3)CC2)cc1,0.324%
12,Cc1cc(C)n(CCCNC(=O)Cn2nnnc2CN2C[C@@H](C)O[C@@H](C)C2)n1,6.72%
13,COCc1ccc(CN2CCCCC2C(=O)Nc2ccc(Oc3ccccc3)nc2)o1 (stereo not drawn),-0.373%
14,CCCCC(=O)Nc1ccc2c(c1)nc(CCN1CCN(c3ccccn3)CC1)n2C,-56.5%
15,Cc1noc(C)c1S(=O)(=O)N(CC(=O)N1CCn2c1nc1ccccc12)c1ccc(C(C)C)cc1,-14.9%
16,CN(C)S(=O)(=O)n1cc(/C=C(\NC(=O)c2ccccc2)C(=O)NCCCn2ccnc2)c2ccccc21,8.31%
17,COC(=O)c1ccsc1NC(=O)CS(=O)(=O)c1ccccc1,-10.1%
18,Cc1[nH]c2ccccc2c1SCCN,2.5%
19,O=[N+]([O-])c1cc(C(F)(F)F)ccc1N1CCN(S(=O)(=O)c2ccc3ccccc3c2)CC1,9.11%
20,CN1CCN(c2nc(-c3ccccc3O)nc3ccccc23)CC1,9.47%
21,COc1ccc(C(=O)NNC(=O)C23CC4CC(CC(C4)C2)C3)cc1OC,0.327%
22,NC(=O)[C@H]1CC2(CC(c3cccc(NC(=O)CC(c4ccccc4)c4ccccc4)c3)=NO2)CN1C(=O)C(c1ccccc1)c1ccccc1 (stereo partly drawn),8.82%
